Data: paper PMC13494018
A number with no mark means an inactive call. No rule for the calls is given here.

B1: design_612_bdadb936-3f14-48ad-830f-718e38d81c30_642_dldesign_0_cycle1_af2pred (protein)
chain: MREEARALLERAREALARARALAEAGGDGGEAVSLMVEALEAASRALRLARELGDEELAEEAERLLAEIRRATAAITQAVIDRA
B2: design_612_bdadb936-3f14-48ad-830f-718e38d81c30_262_dldesign_0_cycle1_af2pred (protein)
chain: AKERVKELAKEIEKLAKEAPPEVAKHLKKAAEALKKGVEEGPGAMAEAVVTLAEAAAEAYKLDPEVGERLRRIAAEVARLAIEYQA
B3: design_612_bdadb936-3f14-48ad-830f-718e38d81c30_773_dldesign_0_cycle1_af2pred (protein)
chain: SAAAEAQQRLNELLGRLTAATEAGAAVDPALASALAGKAFTELSKAHQYLLAGDVDAAQAELDKAEKLVKELEAAAAAAAAAAA
B4: design_612_bdadb936-3f14-48ad-830f-718e38d81c30_973_dldesign_0_cycle1_af2pred (protein)
chain: GAATALAILKANLAAQVKAAAAGVGAKAAAETAKVLADSAAGIAKADPAVAAEAEKLAAEAKAASKEFAAKAEAAAAA
B5: design_611_394c5ea9-a0d3-47c4-9d48-89ba6a28fdd0_1995_dldesign_0_cycle1_af2pred (protein)
chain: AELAKQIAKKVMETAIKIAEEETPEAGIEAGKRAAMTAVALGDLETAEETIERVVEIARKKDPEAAERAREELEAAYARALAAVAAS
B6: design_611_394c5ea9-a0d3-47c4-9d48-89ba6a28fdd0_1623_dldesign_0_cycle1_af2pred (protein)
chain: SAEVLAAAEKLVEIGELARKAAEAFPELAEKAAEAANLAALGLAKLASGATAAEGKKAMEKAEELAKELKKAL
B7: design_612_bdadb936-3f14-48ad-830f-718e38d81c30_331_dldesign_0_cycle1_af2pred (protein)
chain: GKKAQAIALIDEATALLIAAQAADAETGAKLTAEAVKLLSEAIELAAELNGRAAGLIGRLLALGAAGTISPERLKELAAAAKAEIEAA
B8: design_612_bdadb936-3f14-48ad-830f-718e38d81c30_608_dldesign_0_cycle1_af2pred (protein)
chain: AALVAQAAADLEAIGARYPALKPAADRALTLTPGLRLLAANTARNALPGSEEEIVEALRRMVEALEAEQARLDAA
B9: design_612_bdadb936-3f14-48ad-830f-718e38d81c30_247_dldesign_0_cycle1_af2pred (protein)
chain: GALGRSVARDTARAFLADPEKGKEMADIAAGVGATDAAAGRAALEELLRLAKEHPEVAEQLEAAAKKVAAAIKQAEAAAA
B10: design_612_bdadb936-3f14-48ad-830f-718e38d81c30_1207_dldesign_0_cycle1_af2pred (protein)
chain: GAELLAKKAQELYKKAEELAKKAPESVEAAKKAQEYAQQSIATVAELFEKFPEAPQELKASLARIAAQAAKYYLDAQKLIKAA
B11: design_611_394c5ea9-a0d3-47c4-9d48-89ba6a28fdd0_2003_dldesign_0_cycle1_af2pred (protein)
chain: GELKEQTAQLLETAIQAAKLSAKQAQAAIKAATIAGSQSPETKEISEEYGKKAIEAAKKSAEEAQKVIKEWLKLVKE
B12: design_611_394c5ea9-a0d3-47c4-9d48-89ba6a28fdd0_2413_dldesign_0_cycle1_af2pred (protein)
chain: TAEQVEKLKERAIERLKKAAELDKEAAEELLKLYEEMKKVSENLGEAALLAAKAAAIAKNPEARALASQALADLSQAAILAAA
B13: design_611_394c5ea9-a0d3-47c4-9d48-89ba6a28fdd0_2334_dldesign_0_cycle1_af2pred (protein)
chain: MTPAEAQLQAGEVFLRAAEQALKAGNYESAIKLAELAIEAAKQAKKLAKAAGDEATAKKAEEVEKKAKEVLKKAKE
B14: design_611_394c5ea9-a0d3-47c4-9d48-89ba6a28fdd0_2343_dldesign_0_cycle1_af2pred (protein)
chain: AQALADQQLIATVKAALKNAEELYKKDKKAGAKAFAAAAEVAKLAIEGSSAAAKPELKALEKKAKENEKKAKEDA
B15: design_612_bdadb936-3f14-48ad-830f-718e38d81c30_1230_dldesign_0_cycle1_af2pred (protein)
chain: AAAAAVATAAADAMYKQAKKQAEEAFKAAKENPEEGKKLAESALKNFELAATLYAQAGDEAKAKAVLEEGKEKYEEIMKKIKEAE
B16: design_611_394c5ea9-a0d3-47c4-9d48-89ba6a28fdd0_2429_dldesign_0_cycle1_af2pred (protein)
chain: GPERAELLRNAARQAEEAIRKGDESPDGVLYYTAAALIVANAIGDPELRAKAQAAAALSPEEARKVAEELRELALERARELA
B17: design_612_bdadb936-3f14-48ad-830f-718e38d81c30_1687_dldesign_0_cycle1_af2pred (protein)
chain: MELVKRAREILERAERAETVEELRRVLAEAARLAGEAARAAIADPATAAAANEALAIALEAMRVATERARAAR
B18: design_611_394c5ea9-a0d3-47c4-9d48-89ba6a28fdd0_1679_dldesign_0_cycle1_af2pred (protein)
chain: GEELEKAKEEAEKLTDLAKALAAQGTPLGKAAANAMSDSAVKIVLDTAKKLGKEEEGKKYADEIKAATAAALAA
B19: design_612_bdadb936-3f14-48ad-830f-718e38d81c30_271_dldesign_0_cycle1_af2pred (protein)
chain: AARAEALAAEGEALIEQALSDATLSEEERKALLNQAAHKFVAAAGALVADRGPAAQAEITALLSKAVEAKALAEA
B20: design_611_394c5ea9-a0d3-47c4-9d48-89ba6a28fdd0_1764_dldesign_0_cycle1_af2pred (protein)
chain: MLAEEARKYAEKGAEGEDSEEWFAKAAELYAQALLTSEEEARATFEALREVAERYPEKAEKVYAAISRGVQLAAQQAL
B21: design_611_394c5ea9-a0d3-47c4-9d48-89ba6a28fdd0_1787_dldesign_0_cycle1_af2pred (protein)
chain: AAAAIAAATTGMNIAKKNANTLLAQAEATGNAGLADAAKVAADIVKANAKAAAKLADADTGAALVKDAEDFAKATNAKIAAVKAKA
B22: design_611_394c5ea9-a0d3-47c4-9d48-89ba6a28fdd0_2213_dldesign_0_cycle1_af2pred (protein)
chain: GQELLAQAQKELKEGKALMKEGKYKEALAKFTQAANLAAKAAAAYADQPIAKQANAVLAEAVENMAKAQALID
B23: design_612_bdadb936-3f14-48ad-830f-718e38d81c30_715_dldesign_0_cycle1_af2pred (protein)
chain: IEQLAALARASYRAVRVAAENLAAGRLTPEQLKAAAQLAEGTEKLAKETAAAYNADPATKEKAAEFEELARFAKEVRDAARAAL
B24: design_612_bdadb936-3f14-48ad-830f-718e38d81c30_380_dldesign_0_cycle1_af2pred (protein)
chain: SQALQTQMLIANARNLAKNAEELLKKGDVEKAEKAVEALEKLAKIAGEASPEAGKEAGKLAEEARKKVEEFKK
B25: design_611_394c5ea9-a0d3-47c4-9d48-89ba6a28fdd0_2254_dldesign_0_cycle1_af2pred (protein)
chain: GKEEAQKLVEEAREAAKKAKEYTAKALAEDLEAEGAKSWAALNEALAKASQAAQLDPELGSAAIAEVVETAKEIKEKLDAAKAA
B26: design_612_bdadb936-3f14-48ad-830f-718e38d81c30_501_dldesign_0_cycle1_af2pred (protein)
chain: DLLAKQKELSEKYERVAEIGEEARKLVGEEAAELSLKALTYYTKAMAAYAAGEATAAEAEKYEKKGEEYEKKLKELKEKELKK
B27: design_612_bdadb936-3f14-48ad-830f-718e38d81c30_557_dldesign_0_cycle1_af2pred (protein)
chain: MDQAVADRTAEALAKHAKRLLEEGLKLAKEGDLEEAKKKVEAAKQVAEVLKNLGSPKAAELGEKMLEEAKKALEEIKKR
B28: design_612_bdadb936-3f14-48ad-830f-718e38d81c30_88_dldesign_0_cycle1_af2pred (protein)
chain: AAAAAAGEAALARLETEGAAAAAAAAADPAAAGEEIERVLALQAEVARAHPSVAAEAAAIARRYNAAIARAVVAA
B29: design_612_bdadb936-3f14-48ad-830f-718e38d81c30_198_dldesign_0_cycle1_af2pred (protein)
chain: DAAVAQGQKLRDAALAALAAATTLAQFNAAAQQGLAALAQITALIVAHPEAGPQLQKLAAEVLAAIEAARARALAA
B30: design_612_bdadb936-3f14-48ad-830f-718e38d81c30_1410_dldesign_0_cycle1_af2pred (protein)
chain: MEEIRALAEEALATAEAELATMRAAQEAGDVGTAVDALRVLFRTANEAIRRLRELGGPEEYIERLEAARREAQAILAATARRAIAQA
B31: design_612_bdadb936-3f14-48ad-830f-718e38d81c30_1240_dldesign_0_cycle1_af2pred (protein)
chain: GEEEERDERARELVEKGREEAEKYIAAGKVGEAAGVVVEKAAEAHRVAVSPEVKAEINRELAAQIRRIMEAIA
B32: design_612_bdadb936-3f14-48ad-830f-718e38d81c30_1181_dldesign_0_cycle1_af2pred (protein)
chain: MMEEIKKLTEKGEELLKKGKELAKEGTAEAANKALAYYVEAAEYYEKALRLAKEAGAEEEFIKELEKKLQEAFANANAAAKAAIALTA
B33: design_611_394c5ea9-a0d3-47c4-9d48-89ba6a28fdd0_2077_dldesign_0_cycle1_af2pred (protein)
chain: ASEELLKEAVTLNMRLAVEFPEVAKYARAAAHYLMAGDAEKAVESAEKMLEEAKKAGPEAAALAEKALKATKAAAADQAAER
B34: design_611_394c5ea9-a0d3-47c4-9d48-89ba6a28fdd0_2091_dldesign_0_cycle1_af2pred (protein)
chain: RAALEEALAKARELAEKVGEEDPEVAKEVLELIDKAAATSPATGLYYLLQALELMSRYAKESGSEVAREAAEALRAAVAIWSRLAIA
B35: design_612_bdadb936-3f14-48ad-830f-718e38d81c30_1324_dldesign_0_cycle1_af2pred (protein)
chain: AFAAAIAALTAAAAATTPALATQLNAVKTAVTNTAKNAQAAPPEVKAATAAKWAEIAQGAVDAALAAAAA
B36: design_611_394c5ea9-a0d3-47c4-9d48-89ba6a28fdd0_1682_dldesign_0_cycle1_af2pred (protein)
chain: SAALEELREKGKAEANALISASMKAAAAGLAGDAATAAAAAATIEANAKEAKEKAKEYPEAKEYYEKAAKVNTQLAEGAKLL
B37: design_611_394c5ea9-a0d3-47c4-9d48-89ba6a28fdd0_1683_dldesign_0_cycle1_af2pred (protein)
chain: DEAEELVRLVEEARALAIDPATRGQGVTLFLLVGIRSGPAVRAAAVEAARAAREAAALPPEERARRLEELAARVIAAIRAEA
B38: design_612_bdadb936-3f14-48ad-830f-718e38d81c30_35_dldesign_0_cycle1_af2pred (protein)
chain: SEAEKEAAKAEVRALGAQALDVALRAAARQGAPVAELAAVVQQISQLVDQGIALVEKGDLEAGLALAQQALQLAQQFAA

Molecular target: CD276, Q5ZPR3
Sequence (Q5ZPR3 whole entry): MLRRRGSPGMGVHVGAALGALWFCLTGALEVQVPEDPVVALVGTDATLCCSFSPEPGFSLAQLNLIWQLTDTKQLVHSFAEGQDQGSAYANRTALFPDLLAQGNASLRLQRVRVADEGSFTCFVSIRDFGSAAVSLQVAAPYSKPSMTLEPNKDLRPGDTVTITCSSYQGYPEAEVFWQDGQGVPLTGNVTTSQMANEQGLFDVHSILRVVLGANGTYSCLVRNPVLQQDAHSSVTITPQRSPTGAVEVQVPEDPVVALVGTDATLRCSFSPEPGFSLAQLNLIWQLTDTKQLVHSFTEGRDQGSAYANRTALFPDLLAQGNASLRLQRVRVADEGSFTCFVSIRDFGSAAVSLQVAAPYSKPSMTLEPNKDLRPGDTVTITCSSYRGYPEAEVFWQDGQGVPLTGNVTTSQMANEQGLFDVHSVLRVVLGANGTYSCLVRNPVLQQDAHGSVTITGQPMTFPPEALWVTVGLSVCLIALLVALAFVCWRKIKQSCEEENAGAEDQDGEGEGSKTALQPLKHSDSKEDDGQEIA

Row | Binder | binding in a display sort
1 | B1 | not found
2 | B2 | not found
3 | B3 | not found
4 | B4 | not found
5 | B5 | not found
6 | B6 | not found
7 | B7 | not found
8 | B8 | not found
9 | B9 | not found
10 | B10 | not found
11 | B11 | not found
12 | B12 | not found
13 | B13 | not found
14 | B14 | not found
15 | B15 | not found
16 | B16 | not found
17 | B17 | not found
18 | B18 | not found
19 | B19 | not found

Row | Binder | binding in a display sort
20 | B20 | not found
21 | B21 | not found
22 | B22 | not found
23 | B23 | not found
24 | B24 | not found
25 | B25 | not found
26 | B26 | not found
27 | B27 | not found
28 | B28 | not found
29 | B29 | not found
30 | B30 | binds (active)
31 | B31 | not found
32 | B32 | not found
33 | B33 | not found
34 | B34 | not found
35 | B35 | not found
36 | B36 | not found
37 | B37 | not found
38 | B38 | not found
